Experimental data: PubChem BioAssay (NCI)
About 83,000 compounds went through this panel and 20% of them were active in at least one assay; those are over-represented in the sample as a whole.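 48-hour exposure, single concentration, 96-well plates; percent growth endpoint where 0 means no net growth. Active: below 10.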 A number with no mark means an inactive call. Calls of active or inactive are those of the source.

How the values were obtained:
Assay in all cases: NCI-60 one-dose screen, 48 h (100 = growth as untreated, 0 = no growth, -100 = all killed)
Conditions in all cases: 10 µM unless noted
RPMI-8226 leukemia = tested on: RPMI-8226 leukemia
OVCAR-8 ovarian = tested on: OVCAR-8 ovarian
OVCAR-5 ovarian = tested on: OVCAR-5 ovarian
OVCAR-4 ovarian = tested on: OVCAR-4 ovarian
SK-OV-3 ovarian = tested on: SK-OV-3 ovarian
IGROV1 ovarian = tested on: IGROV1 ovarian
OVCAR-3 ovarian = tested on: OVCAR-3 ovarian
HS 578T breast = tested on: HS 578T breast
NCI/ADR-RES ovarian = tested on: NCI/ADR-RES ovarian

Structure (SMILES)	growth (RPMI-8226 leukemia)	growth (OVCAR-8 ovarian)	growth (OVCAR-5 ovarian) [%]	growth (OVCAR-4 ovarian) [%]	growth (SK-OV-3 ovarian) [%]	growth (IGROV1 ovarian)	growth (OVCAR-3 ovarian)	growth (HS 578T breast)	growth (NCI/ADR-RES ovarian)
Cc1cc(C(=O)CSc2nc3ccccc3c(=O)[nH]2)c(C)n1C	91.6%	96.4%	90.8	123	108	-33.9% (active)	91%	-35.7% (active)	103%
COC(=O)CCCCCN=Cc1c(O)c(O)c(C(C)C)c2cc(C)c(-c3c(C)cc4c(C(C)C)c(O)c(O)c(C=NCCCCCC(=O)OC)c4c3O)c(O)c12	16.6%	11.4%	11.3	15.5	24	25.6%	15.9%	19.9%	61.8%
COc1cc(/C=C2\CCCC3=C2NC(C)=NC3c2cc(OC)c(OC)c(OC)c2)cc(OC)c1OC (stereo unspecified)	-15.1% (active)	5.87% (active)	10.8	42.2	43.9	30.7%	28%	48.6%	14.5%
O=C(NCCCN1CCN(CCCNC(=O)C2CCCCC2)CC1)C1CCCCC1	93.3%	101%	104	102	91.6	104%	99.3%	102%	112%
Cc1ccc(Nc2ncnc3c2sc2ncccc23)cc1	105%	98.1%	101	109	101	105%	109%	102%	98.8%
CC(Cc1nnc(SCC(=O)Nc2ccc(I)cc2)n1N)c1ccccc1 (stereo unspecified)	59.8%	95.9%	84.4	172	97.8	8.44% (active)	111%	119%	96%
COc1ccc(-n2c(C)cc(-c3ccccc3)c2C)cc1	14.9%	51.6%	63.8	38	83.2	72%	75.5%	74.1%	40.2%
CCOC(=O)c1cc(/C(=N\O)c2cc(OC)c(OC)c(OC)c2)n2c(C)cccc12	41.5%	54.3%	73.2	54.1	38.4	52.5%	15.7%	12.4%	29.3%
CCc1c(C(=O)Nc2ccc3ccccc3c2)[nH]c(C)c1C(C)=O	75.8%	104%	101	76.7	99.7	108%	103%	98.5%	94.8%
c1ccc([P+](CCC[P+](c2ccccc2)(c2ccccc2)c2ccccc2)(c2ccccc2)c2ccccc2)cc1	1.19% (active)	70.6%	89.7	66.7	93.2	59.1%	54.1%	94.8%	104%
COc1ccc2c(c1)C(C)Cc1c(N(C)C)ncnc1N2C (stereo unspecified)	30.8%	40.8%	73.2	62.4	30	54.4%	10.3%	13.3%	36.2%
COc1ccc(-c2nc(-c3ccccc3)c(-c3ccccc3)n2C2CC2)cc1OC1CCCCC1	48.7%	55.4%	83	67.9	89.4	63.1%	58.4%	73.8%	55.3%
COC(=O)CCCCN=Cc1c(O)c(O)c(C(C)C)c2cc(C)c(-c3c(C)cc4c(C(C)C)c(O)c(O)c(C=NCCCCC(=O)OC)c4c3O)c(O)c12	17.7%	16.4%	17.8	13.7	40.1	26.4%	14.3%	9.48% (active)	52.8%
COc1cc2c(cc1OC)C1(C)N(CC2)C(=O)OC1(C)C (stereo unspecified)	105%	98.4%	107	99.5	107	109%	114%	98.1%	105%
CC1Cc2c(N(C)C)ncnc2N(C)c2ccc(O)cc21 (stereo unspecified)	82.9%	103%	99.4	84.6	86	93.6%	88.8%	76.2%	84.2%
CCC(=O)Nc1ccccc1C#C/C=C\C#Cc1ccccc1SC	20.1%	144%	69.1	74.6	78.1	-49.3% (active)	65%	-34.3% (active)	49.9%
O=C(Nc1ccc(F)c(Cl)c1)c1n[nH]c(=O)c2ccccc12	119%	95.4%	107	96.1	119	8.17% (active)	94.6%	129%	112%
CC(C(=O)n1cc(-c2ccccc2)c(-c2ccccc2)c1)c1ccccc1 (stereo unspecified)	98.2%	99.2%	106	107	105	111%	118%	115%	106%
Cn1c(-c2nonc2NC(=O)c2ccc(F)cc2)nc2ccccc21	106%	96.6%	117	114	111	104%	119%	110%	106%
Cc1ccc(Cn2c(-c3nonc3N)nc3ccccc32)cc1	91%	88.3%	81.2		80.4	67.2%	71.8%	72.9%	49.2%
O=C(CN1CCN(c2cc3c(cc2F)c(=O)c(C(=O)O)cn3C2CC2)CC1)Nc1ccc(C(=O)/C=C/c2ccc(Cl)cc2)cc1	90.2%		115	95.4	110	121%	128%	108%	111%
O=C(c1ccccc1)C(Cl)C(Cl)c1ccccc1 (stereo unspecified)	-5.33% (active)	-1.77% (active)	113	41.2	138		2.77% (active)	83.7%	80.2%
COc1ccc(Cl)cc1NC(N)=S	100%	108%	113	94.8	118		108%	104%	
NC(=O)NNC(=O)c1ccccc1	103%	110%	109	108	123		111%	108%	103%
Cc1cc(Cl)ccc1OC(C)C(=O)Nc1nnc(C2CC2)s1 (stereo unspecified)	89.6%	111%	98.7	104	103	-51.7% (active)	110%		96.6%
COc1ccc(-c2cn[nH]c2-c2cc(OC)c3c(c2)OCCO3)cc1		26.1%	48.1	73.7	15.9	50.2%	-36.6% (active)	3.05% (active)	9.78% (active)
O=c1c2cccc3c(Nc4ccc(F)cc4)ccc(c32)c2nc3ccccc3n12	57.4%	89.3%	84.8	76	101		94%		91.4%
CCCCNC(=O)NS(=O)(=O)c1ccc(N2N=C(c3ccc(C)cc3C)CC2c2ccc(OC)cc2)cc1 (stereo unspecified)	40.3%	62.9%	89.6		101	98.9%	75.2%	87.3%	45%
